Out of some 5,500 compounds screened, about 2,000 (36%) were called active. About 18% were inconclusive and are not listed. No stated cut-off is given here; in the data, active means normalized growth mostly below about 0.91 (no sharp cut-off); inconclusive means no clear call, values can overlap the other calls; inactive means mostly above about 0.92. The list shows a part of the results.
Assay: chemical genetic growth profiling, strain panel (AID 1159580);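 further: tested at 20 µM; growth read once vehicle control cultures reached saturation at 30 °C; 1 = growth at the plate median or of vehicle wells; lower values mean less growth of the strain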
Settings: growth OD
[1] = S. cerevisiae deletion strains, locus YDL101C, strain DUN1, hits give low values
[2] = S. cerevisiae deletion strains, locus YHR030C, strain SLT2, hits give low values

Measured: normalized growth

CSC(SC)=C(C#N)C(=O)c1ccccc1Cl
inactive: S. cerevisiae deletion strains, locus YBR160W, strain CDC28, hits give low values 0.937 | S. cerevisiae deletion strains, locus YDL017W, strain CDC7, hits give low values 0.911 | S. cerevisiae deletion strains, locus YDL028C, strain MPS1, hits give low values 0.934 | S. cerevisiae deletion strains, locus YDL108W, strain KIN28, hits give low values 0.927 | S. cerevisiae deletion strains, locus YDR226W, strain ADK1, hits give low values 0.911 | S. cerevisiae deletion strains, locus YFR003C, strain YPI1, hits give low values 0.915 | S. cerevisiae deletion strains, locus YIL147C, strain SLN1, hits give low values 0.937 | S. cerevisiae deletion strains, locus YPR106W, strain ISR1, hits give low values 0.936 | S. cerevisiae deletion strains, locus YPR111W, strain DBF20, hits give low values 0.934
active: S. cerevisiae deletion strains, locus YAR019C, strain CDC15, hits give low values 0.422 | S. cerevisiae deletion strains, locus YBL105C, strain PKC1, hits give low values 0.636 | S. cerevisiae deletion strains, locus YBR135W, strain CKS1, hits give low values 0.816 | [1] 0.583 | S. cerevisiae deletion strains, locus YDL132W, strain cdc53, hits give low values 0.626 | S. cerevisiae deletion strains, locus YDL214C, strain PRR2, hits give low values 0.135 | S. cerevisiae deletion strains, locus YDR052C, strain DBF4, hits give low values 0.826 | S. cerevisiae deletion strains, locus YDR054C, strain cdc34, hits give low values 0.507 | S. cerevisiae deletion strains, locus YDR477W, strain SNF1, hits give low values 0.134 | S. cerevisiae deletion strains, locus YER123W, strain YCK3, hits give low values 0.114 | S. cerevisiae deletion strains, locus YER133W, strain GLC7, hits give low values 0.116 | S. cerevisiae deletion strains, locus YFL009W, strain cdc4, hits give low values 0.707 | S. cerevisiae deletion strains, locus YFL029C, strain CAK1, hits give low values 0.326 | S. cerevisiae deletion strains, locus YFR019W, strain FAB1, hits give low values 0.105 | S. cerevisiae deletion strains, locus YGR040W, strain KSS1, hits give low values 0.13 | S. cerevisiae deletion strains, locus YGR052W, strain FMP48, hits give low values 0.144 | S. cerevisiae deletion strains, locus YGR092W, strain DBF2, hits give low values 0.118 | [2] 0.118 | S. cerevisiae deletion strains, locus YHR079C, strain IRE1, hits give low values 0.134 | S. cerevisiae deletion strains, locus YHR082C, strain KSP1, hits give low values 0.133 | S. cerevisiae deletion strains, locus YHR205W, strain SCH9, hits give low values 0.0151 | S. cerevisiae deletion strains, locus YJL095W, strain BCK1, hits give low values 0.119 | S. cerevisiae deletion strains, locus YJL157C, strain FAR1, hits give low values 0.121 | S. cerevisiae deletion strains, locus YJR016C, strain ILV3, hits give low values 0.863 | S. cerevisiae deletion strains, locus YJR066W, strain TOR1 (second series), hits give low values 0.105 | S. cerevisiae deletion strains, locus YJR066W, strain TOR1, hits give low values 0.105 | S. cerevisiae deletion strains, locus YKL048C, strain ELM1, hits give low values 0.182 | S. cerevisiae deletion strains, locus YKL067W, strain YNK1, hits give low values 0.163 | S. cerevisiae deletion strains, locus YKL101W, strain HSL1, hits give low values 0.153 | S. cerevisiae deletion strains, locus YKL203C, strain TOR2, hits give low values 0.0997 | S. cerevisiae deletion strains, locus YLR113W, strain HOG1, hits give low values 0.147 | S. cerevisiae deletion strains, locus YLR133W, strain CKI1, hits give low values 0.132 | S. cerevisiae deletion strains, locus YLR403W, strain SFP1, hits give low values 0.0452 | S. cerevisiae deletion strains, locus YML070W, strain DAK1, hits give low values 0.113 | S. cerevisiae deletion strains, locus YMR001C, strain CDC5, hits give low values 0.732 | S. cerevisiae deletion strains, locus YMR205C, strain PFK2 (second series), hits give low values 0.179 | S. cerevisiae deletion strains, locus YNL006W, strain LST8, hits give low values 0.304 | S. cerevisiae deletion strains, locus YNL020C, strain ARK1, hits give low values 0.115 | S. cerevisiae deletion strains, locus YNL161W, strain CBK1, hits give low values 0.661 | S. cerevisiae deletion strains, locus YNL183C, strain NPR1, hits give low values 0.133 | S. cerevisiae deletion strains, locus YNL207W, strain RIO2, hits give low values 0.355 | S. cerevisiae deletion strains, locus YNL307C, strain MCK1 (second series), hits give low values 0.106 | S. cerevisiae deletion strains, locus YOL078W, strain AVO1, hits give low values 0.573 | S. cerevisiae deletion strains, locus YOL136C, strain PFK27, hits give low values 0.101 | S. cerevisiae deletion strains, locus YOR061W, strain CKA2, hits give low values 0.122 | S. cerevisiae deletion strains, locus YOR119C, strain RIO1, hits give low values 0.125 | S. cerevisiae deletion strains, locus YOR231W, strain MKK1, hits give low values 0.127 | S. cerevisiae deletion strains, locus YPL031C, strain PHO85, hits give low values 0.108 | S. cerevisiae deletion strains, locus YPL153C, strain RAD53, hits give low values 0.121 | S. cerevisiae deletion strains, locus YPL204W, strain HRR25, hits give low values 0.117 | S. cerevisiae deletion strains, locus YPL209C, strain IPL1, hits give low values 0.774 | S. cerevisiae deletion strains, locus YPL256C, strain CLN2, hits give low values 0.161 | S. cerevisiae deletion strains, locus YPR025C, strain CCL1, hits give low values 0.723 | S. cerevisiae deletion strains, strain NNK1, hits give low values 0.342 | S. cerevisiae deletion strains, strain TSCII, hits give low values 0.434

COc1cccc(CC(=O)NN)c1
inactive: S. cerevisiae deletion strains, locus YAL013W, strain DEP1, hits give low values 0.982 | S. cerevisiae deletion strains, locus YBR229C, strain ROT2, hits give low values 1.02 | [1] 1.05 | S. cerevisiae deletion strains, locus YDL134C, strain PPH21, hits give low values 0.995 | S. cerevisiae deletion strains, locus YDR150W, strain NUM1, hits give low values 1.03 | S. cerevisiae deletion strains, locus YEL061C, strain CIN8, hits give low values 1 | S. cerevisiae deletion strains, locus YGR078C, strain PAC10, hits give low values 1.04 | S. cerevisiae deletion strains, locus YGR229C, strain SMI1, hits give low values 0.999 | [2] 1.06 | S. cerevisiae deletion strains, locus YHR087W, strain rtc3, hits give low values 0.971 | S. cerevisiae deletion strains, locus YJL187C, strain SWE1, hits give low values 0.981 | S. cerevisiae deletion strains, locus YJR043C, strain POL32, hits give low values 1.02 | S. cerevisiae deletion strains, locus YJR075W, strain HOC1, hits give low values 0.991 | S. cerevisiae deletion strains, locus YKL190W, strain CNB1, hits give low values 1 | S. cerevisiae deletion strains, locus YLR039C, strain RIC1, hits give low values 1.02 | S. cerevisiae deletion strains, locus YLR058C, strain SHM2 (second series), hits give low values 0.987 | S. cerevisiae deletion strains, locus YLR085C, strain ARP6, hits give low values 0.995 | S. cerevisiae deletion strains, locus YLR262C, strain YPT6, hits give low values 0.98 | S. cerevisiae deletion strains, locus YML094W, strain GIM5, hits give low values 0.982 | S. cerevisiae deletion strains, locus YMR219W, strain ESC1, hits give low values 0.986 | S. cerevisiae deletion strains, locus YMR263W, strain SAP30, hits give low values 1 | S. cerevisiae deletion strains, locus YMR307W, strain GAS1, hits give low values 0.987 | S. cerevisiae deletion strains, locus YNL153C, strain GIM3, hits give low values 1.04 | S. cerevisiae deletion strains, locus YNL298W, strain CLA4 (second series), hits give low values 1.02 | S. cerevisiae deletion strains, locus YNL322C, strain KRE1, hits give low values 1.01 | S. cerevisiae deletion strains, locus YNR030W, strain Alg12, hits give low values 0.986 | S. cerevisiae deletion strains, locus YPL055C, strain LGE1, hits give low values 0.96 | S. cerevisiae deletion strains, locus YPL241C, strain CIN2, hits give low values 1.01 | S. cerevisiae deletion strains, locus YPR135W, strain CTF4, hits give low values 1.04 | S. cerevisiae strains, strain wild type, hits give low values 1.02
